Data taken from PubChem BioAssay AID1259415 (National Center for Advancing Translational Sciences (NCATS), 2018).
The campaign covered roughly 410,000 compounds. About 18,000 (4.4%) were called active. Inconclusive results (about 7%) are left out. The full list was thinned out, with actives kept by preference. Unmarked numbers belong to inactive results. Cut-off read from the data, not from the text of the source: active = activity change below about -60%; inconclusive = no clear call, values can overlap the other calls; inactive = above about -39%.

test: qHTS Assay for inhibitors of the human cytomegalovirus (HCMV); details: HFF cells, HCMV-luciferase reporter, 72 h; at 57.5 µM; stronger effect = lower value
Method in brief: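 Two-dose cell screen: HFF monolayers treated with compounds and infected with luciferase-expressing HCMV at 1 PFU/cell, 72 h at 37C, then lysed for luciferase measurement.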
% is set by controls: 0 for no effect and ±100 for the full control effect.

Question: Which activity change, negative = inhibition does the source give for `Cc1cc(C)c(C)c(S(=O)(=O)N[C@@H](C)C(=O)OC(C)C(=O)NC(N)=O)c1C` (some centres undefined) here?
Answer: -14.5%

Question: Which activity change, negative = inhibition does the source give for `Cc1nnc(SCC(=O)Nc2cccc(N)c2)n1-c1ccccc1` here?
Answer: 5.74%

Question: Which activity change, negative = inhibition does the source give for `COc1ccc(CCNC(=O)CCCCn2c(=O)c3ccccc3n(Cc3ccccc3C)c2=O)cc1OC` here?
Answer: -31.9%

Question: Which activity change, negative = inhibition does the source give for `C/C(=N\NC(=O)Cc1ccc(Cl)cc1)c1ccccn1` here?
Answer: -98.9% (active)

Question: For `Cc1ccccc1NCC(=O)N/N=C\c1ccc([N+](=O)[O-])s1`, which activity change, negative = inhibition is on record?
Answer: -78.2% (active)

Question: For `O=C(CNC(=O)c1ccco1)OCC(=O)c1ccccc1`, which activity change, negative = inhibition is on record?
Answer: 49.6%

Question: With `CCOc1ccc(CNC(=O)c2cccc(Nc3nc4ccccc4n4nnnc34)c2)cc1OC` as the compound, how does the activity change, negative = inhibition read?
Answer: -17.1%

Question: Which activity change, negative = inhibition does the source give for `CCN1CCc2nc(NC(=O)c3cc(F)c(F)cc3Cl)sc2C1` here?
Answer: -0.35%

Question: Which activity change, negative = inhibition does the source give for `COc1ccc(CN(Cc2ccco2)S(=O)(=O)c2ccc(S(=O)(=O)N3CCCC3)cc2)cc1` here?
Answer: -62% (active)

Question: Which activity change, negative = inhibition does the source give for `COc1ccc(C(CNCC(=O)Nc2ccccc2F)N(C)C)cc1` (centres undefined) here?
Answer: 8.02%

Question: With `O=C(CC1C(=O)N(c2ccccc2)C(=O)N1CCc1cccs1)Nc1ccc(F)cc1` (centres undefined) as the compound, how does the activity change, negative = inhibition read?
Answer: -11.5%

Question: With `O=C(CSc1cn(CC(=O)N2CCOCC2)c2ccccc12)Nc1ccccc1` as the compound, how does the activity change, negative = inhibition read?
Answer: 19.2%

Question: Which activity change, negative = inhibition does the source give for `COc1ccc(NC(=O)C2(C)Cc3c(-c4cccc(NC(C)=O)c4)ccnc3O2)cc1` (centres undefined) here?
Answer: -77.2% (active)

Question: With `CCOc1ccc(-c2cc3nc(C4CCN(C(=O)OC(C)(C)C)CC4)c(C(=O)Nc4ccc(C(=O)OC)cc4)cn3n2)cc1` as the compound, how does the activity change, negative = inhibition read?
Answer: 24.4%

Question: Which activity change, negative = inhibition does the source give for `COc1ccccc1C(=O)N1O[C@]23C=C[C@]14C[C@@H](O)CC[C@]4(C)C2CC[C@]1(C)[C@@H]([C@H](C)/C=C/[C@H](C)C(C)C)CC[C@H]13` (some centres undefined) here?
Answer: 27.5%

Question: For `O=C(N/N=C/C=C/c1ccccc1)C1CC1(c1ccccc1)c1ccccc1` (centres undefined), which activity change, negative = inhibition is on record?
Answer: -22.7%

Question: With `Cc1ccc(-c2cc(-c3coc4ccccc4c3=O)c3c(n2)-c2cc(Cl)ccc2OC3)cc1` as the compound, how does the activity change, negative = inhibition read?
Answer: 21.6%

Question: With `COC(=O)CN1C(=O)CSc2ccc(S(=O)(=O)Nc3cc(C)ccc3C)cc21` as the compound, how does the activity change, negative = inhibition read?
Answer: -71.2% (active)

Question: For `CC1CCN(S(=O)(=O)c2ccc3c(ccn3CCC(=O)NCc3ccc(N(C)C)cc3)c2)CC1`, which activity change, negative = inhibition is on record?
Answer: 5.8%

Question: Which activity change, negative = inhibition does the source give for `CCc1ccc2oc(=O)cc(CN3CCCCC3C)c2c1` (centres undefined) here?
Answer: -19%

Question: Which activity change, negative = inhibition does the source give for `C#Cc1ccc(NC(=O)C2(C)CCN2C(=O)Cc2ccc(-c3ccccc3)cc2)cc1` (centres undefined) here?
Answer: -83.5% (active)

Question: Which activity change, negative = inhibition does the source give for `Cc1ccc(Nc2cc(C)nc3c(C)ccc([N+](=O)[O-])c23)cc1` here?
Answer: -65.6% (active)

Question: Which activity change, negative = inhibition does the source give for `Cc1sc2ncn(CC(=O)N3CCN(c4ccc(F)cc4)CC3)c(=O)c2c1S(=O)(=O)N1CCN(c2ncccn2)CC1` here?
Answer: -4.66%

Question: With `Cc1ccc(CCNC(=O)c2nnc(Cc3cccc(F)c3)o2)cc1` as the compound, how does the activity change, negative = inhibition read?
Answer: -16.3%

Question: For `Nc1ncnc2c1ncn2C1OC(CO)CC1O` (centres undefined), which activity change, negative = inhibition is on record?
Answer: 8.48%

Question: For `O=C(NCCCO)c1nn(-c2ccc(Cl)cc2)nc1CO`, which activity change, negative = inhibition is on record?
Answer: -7.65%

Question: With `O=[N+]([O-])c1ccc(C=Nc2ccc(Cl)cc2Cl)s1` as the compound, how does the activity change, negative = inhibition read?
Answer: -103% (active)

Question: With `Cc1cccc2c1-c1sc(C(=O)Nc3ccc(F)cc3F)cc1CO2` as the compound, how does the activity change, negative = inhibition read?
Answer: -12.8%

Question: With `Cc1ccc(C(=O)COC(=O)C(Cc2c[nH]c3ccccc23)NC(=O)c2ccc(Br)cc2)cc1` (centres undefined) as the compound, how does the activity change, negative = inhibition read?
Answer: 0%

Question: For `Cc1ccc([C@H]2C[C@H](O)[C@@H](n3cc(COC(=O)c4ccccc4)nn3)CN2CC2CCCCC2)cc1`, which activity change, negative = inhibition is on record?
Answer: -100% (active)

Question: For `CCOC(=O)C1CCN(Cc2nnc(-c3cccc(Br)c3)o2)CC1`, which activity change, negative = inhibition is on record?
Answer: -20.4%

Question: With `COCCN(Cc1ccco1)C(=O)Cn1ncc2c([nH]c3ccccc32)c1=O` as the compound, how does the activity change, negative = inhibition read?
Answer: 1.17%

Question: For `CCOC(=O)C1CCCN(C(=O)c2ccc(N(C)C)cc2)CC1` (centres undefined), which activity change, negative = inhibition is on record?
Answer: 14.9%

Question: Which activity change, negative = inhibition does the source give for `COC(=O)[C@]12CCCCC=C1N(Cc1cccc3ccccc13)C(=O)[C@H](CC(=O)N1CCOCC1)C2` here?
Answer: 12.2%

Question: Which activity change, negative = inhibition does the source give for `O=C(CSc1nc2ccccc2o1)N1CCN(c2ccc(Cl)cc2)CC1` here?
Answer: -0.478%

Question: Which activity change, negative = inhibition does the source give for `Cc1cc(OCC(=O)NCC2(N(C)C)CCCCC2)cc(C)c1Cl` here?
Answer: -11.2%

Question: Which activity change, negative = inhibition does the source give for `CC(C)c1ccc(-c2noc(C3CCCN(S(C)(=O)=O)C3)n2)cc1` (centres undefined) here?
Answer: -15.2%

Question: Which activity change, negative = inhibition does the source give for `O=C1CCCCN1CCCC(=O)N1CCCC(Nc2ccc(F)cc2)C1` (centres undefined) here?
Answer: 4.92%

Question: Which activity change, negative = inhibition does the source give for `O=C(NNC(=O)C(O)c1ccccc1)NC1CCCCC1` (centres undefined) here?
Answer: -11.7%

Question: With `COc1ccccc1-c1nnc(SCC(N)=O)o1` as the compound, how does the activity change, negative = inhibition read?
Answer: 64.6%

Question: Which activity change, negative = inhibition does the source give for `C[C@@H]1CN([C@H](C)CO)C(=O)CCCn2cc(nn2)CO[C@H]1CN(C)C(=O)Nc1ccc(N2CCCCC2)cc1` here?
Answer: 5.98%

Question: For `CCOc1ccc(C(=O)Nc2ccc3nc4c(c(Nc5ccccc5OC)c3c2)CCCC4)cc1`, which activity change, negative = inhibition is on record?
Answer: -83.9% (active)

Question: Which activity change, negative = inhibition does the source give for `CC(C)[C@H]1COCCS(=O)(=O)N1Cc1ccccc1-c1cccc2c1sc1ccccc12` here?
Answer: -19%

Question: For `CC1(C(=O)Nc2cccnc2)Cc2c(-c3ccccc3)ccnc2O1` (centres undefined), which activity change, negative = inhibition is on record?
Answer: -18.2%

Question: Which activity change, negative = inhibition does the source give for `S=C(NCC1COc2ccccc2O1)Nc1ccc(Br)cc1` (centres undefined) here?
Answer: -67.8% (active)

Question: Which activity change, negative = inhibition does the source give for `S=C(Nc1ccc(Br)cc1Cl)NC1CCN(Cc2ccccc2)CC1` here?
Answer: -84.5% (active)

Question: With `O=C(Nc1cccc(-c2cscn2)c1)C1CCN(Cc2ccsc2)CC1` as the compound, how does the activity change, negative = inhibition read?
Answer: -33.6%

Question: Which activity change, negative = inhibition does the source give for `CC(C)(C)c1ccc(OCC(=O)N2CCC(c3nc4ccccc4s3)CC2)cc1` here?
Answer: 4.7%

Question: With `OCc1cnc(SCc2ccc(F)cc2)n1Cc1ccc(F)cc1` as the compound, how does the activity change, negative = inhibition read?
Answer: -26.3%

Question: With `Fc1ccccc1OCCCCn1cncn1` as the compound, how does the activity change, negative = inhibition read?
Answer: -9.84%

Question: For `Cc1nc2c(-c3ccc(F)cc3)c(C)nn2c(C)c1CCC(=O)NCc1ccco1`, which activity change, negative = inhibition is on record?
Answer: -13.3%

Question: With `Cc1ccc(Cl)cc1NC(=O)CSc1nc2ccccc2nc1Cc1ccccc1` as the compound, how does the activity change, negative = inhibition read?
Answer: 36.7%

Question: Which activity change, negative = inhibition does the source give for `COc1cc(-c2noc(-c3ccc(N4CCCC4)c([N+](=O)[O-])c3)n2)cc(OC)c1OC` here?
Answer: -6.79%

Question: For `CCCCN(C)CCCNC(=O)CN1N=C(c2ccc(OC)cc2)CCC1=O`, which activity change, negative = inhibition is on record?
Answer: -26.4%

Question: With `CC(=O)Nc1cc(-c2cccc(CO)c2)cn2c(-c3cccc(C(F)(F)F)c3)cnc12` as the compound, how does the activity change, negative = inhibition read?
Answer: 71.5%

Question: Which activity change, negative = inhibition does the source give for `Cc1ccc2nc(-c3ccc(O)cc3)c(Nc3ccc4c(c3)OCO4)n2c1` here?
Answer: 27.1%

Question: With `Cc1oc(C)c2c(=O)cc(-c3ccc4c(c3)OCO4)cc(OC(=O)c3ccc(Cl)cc3)c12` as the compound, how does the activity change, negative = inhibition read?
Answer: 8.11%

Question: For `N#C/C(=C(/O)COC(=O)COc1ccc(Cl)cc1)c1nc2ccccc2[nH]1`, which activity change, negative = inhibition is on record?
Answer: -101% (active)

Question: With `Cn1c(=O)c2c(nc(N3CCCCCC3)n2CC(O)COc2ccc(Cl)cc2)n(C)c1=O` (centres undefined) as the compound, how does the activity change, negative = inhibition read?
Answer: 16.7%
